Compounds without any hit were thinned out: in the full panel of roughly 83,000, 20% have a hit.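 Activity criterion: percent growth below 10, measured after cells in 96-well plates were exposed to a single compound concentration for 48 hours.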 A number with no mark means an inactive call. Activity calls are given as the source filed them.
What was measured:
Test in all cases: NCI-60 one-dose screen, 48 h (100 = growth as untreated, 0 = no growth, -100 = all killed)
Settings in all cases: 10 µM unless noted
HCT-15 colon = system: HCT-15 colon
HT29 colon = system: HT29 colon
SNB-75 CNS = system: SNB-75 CNS
SNB-19 CNS = system: SNB-19 CNS
U251 CNS = system: U251 CNS
PC-3 prostate = system: PC-3 prostate
SK-MEL-5 melanoma = system: SK-MEL-5 melanoma
UACC-62 melanoma = system: UACC-62 melanoma
LOX IMVI melanoma = system: LOX IMVI melanoma
SK-MEL-28 melanoma = system: SK-MEL-28 melanoma

Row | SMILES | growth (HCT-15 colon) | growth (HT29 colon) | growth (SNB-75 CNS) | growth (SNB-19 CNS) | growth (U251 CNS) | growth (PC-3 prostate) | growth (SK-MEL-5 melanoma) | growth (UACC-62 melanoma) | growth (LOX IMVI melanoma) | growth (SK-MEL-28 melanoma)
1 | O=C(CSc1nc2sc3c(c2c(=O)n1-c1ccc(Cl)cc1)CCCC3)N/N=C/C=C/c1ccccc1 | -57.6% (active) | -19.3% (active) | -23.2% (active) | 27% | -76.4% (active) | -17.4% (active) | -95.2% (active) | -79.9% (active) | 31.7% | -80.1% (active)
2 | CCOc1ccccc1[C@H]1C(C(=O)c2ccc(Cl)cc2)C2(N[C@@H]1c1ccccc1)C(=O)Nc1ccc(Cl)cc12 (stereo not given in full) | 20.3% | 10.7% | 30.7% | 37.7% | 36.3% | 9.44% (active) | 6.43% (active) | 17.5% | 13.2% | 41.2%
3 | Fc1cccc(CNc2nc(SCCN3CCOCC3)nc3c2cnn3CC(Cl)c2ccc(Br)cc2)c1 (stereo not given) | -64.7% (active) | -49.9% (active) | 42.3% | 42.2% | 25.2% | 25.8% | 3.78% (active) | 28.2% | 5.6% (active) | 46.8%
4 | CCc1ccccc1-c1nc(CN[C@@H]2C[C@@H]3C[C@H]([C@H]2C)C3(C)C)c(C)o1 | -71.2% (active) | -73.8% (active) | -68.1% (active) | -81.7% (active) | -61.9% (active) | -54.3% (active) | -94.3% (active) | -88.3% (active) | -94.4% (active) | -80.3% (active)
5 | CCOc1ccc2[nH]c(=O)c(C(c3nnnn3CC3CCCO3)N3CCN(Cc4ccccc4)CC3)cc2c1 (stereo not given) | 99.7% | 117% | -22.2% (active) | 38.5% | 60.9% | 94% | 104% | 76.3% | 87.2% | 101%
6 | COc1sc(/C=N/NC(=O)c2[nH]c3ccc(Br)cc3c2-c2ccccc2)cc1Cl | -26.2% (active) | -52.8% (active) | 42% | -46% (active) | -40.7% (active) | 4.59% (active) | -91.1% (active) | -30.6% (active) | -91.7% (active) | -33.1% (active)
7 | Cc1cc(C)c2[nH]c(=O)c(C(c3nnnn3Cc3ccc4c(c3)OCO4)N3CCN(C)CC3)cc2c1 (stereo not given) | 110% | 110% | 115% | 101% | 104% | 111% | 107% | 104% | 100% | 105%
8 | COc1ccc2[nH]c(=O)c(CSc3ccccc3Nc3nccc(-c4ccc(Cl)cc4)n3)cc2c1 | 25.8% | 17.3% | 23.6% | 56.8% | 37.8% | 38.5% | 25.4% | 52.6% | 19.4% | 74.1%
9 | O=C(Nc1ccc(-c2ccc3c(c2)NC(=O)/C3=C\c2ccc[nH]2)cc1)Nc1cccc(Cl)c1 | -32.5% (active) | -61.5% (active) | 16.6% | 19.8% | -52.4% (active) | 13.5% | -45.7% (active) | -36.3% (active) | -88.4% (active) | -4.21% (active)
10 | Cn1cc(-c2cc(N)n3nc(-c4c[nH]c5ccccc45)cc3n2)c2cc(F)ccc21 | -77.5% (active) | -35.4% (active) | 71.5% | 15% | -39.4% (active) | 17.4% | 67.4% | 66.3% | -80.7% (active) | 77.5%
11 | Cc1nn(-c2ccccc2)c2nc(C)n(CC(=O)N/N=C/c3cccc([N+](=O)[O-])c3)c(=O)c12 | 96.2% | 102% | 79.5% | 77% | 98.3% | 80.1% | 97.6% | 81.3% | 88.8% | 106%
12 | Cc1ccc(C(=O)C[n+]2cccc3c4ccccc4ccc32)cc1 | 56.8% | 12.5% | 43% | 25.9% | 17.8% | 18.7% | -88.8% (active) | 32.2% | -24.2% (active) | 44.5%
13 | Cc1nc2sccn2c1-c1nnc(SCC(C)C)o1 | 77.2% | 79.9% | 73.7% | 78.7% | 78.2% | 83.1% | 89.4% | 77.2% | 91.3% | 104%
14 | O=C(CSc1nnc(-c2ccc(-c3nc4ccccc4[nH]3)cc2)o1)Nc1ccccc1 | 55.5% | 70.7% | 46.6% | 3.01% (active) | -61% (active) | 86.2% | 82.7% | 92.1% | 3.54% (active) | 36.3%
15 | COc1cc(-c2ccc3ncnc(N4CCc5ccc(Cl)cc54)c3c2)cnc1Cl | 24% | 15.1% | -2.67% (active) | 35% | 45.6% | 14.5% | -1.72% (active) | 10% | 11.7% | 23.8%
16 | O=C(N=Nc1c(O)[nH]c2ccc(Br)cc12)c1ccc2nc(-c3ccc(Cl)cc3)[nH]c2c1 | 58.9% | 10.7% | -18% (active) | -27.2% (active) | -91.8% (active) | 10% | 37.3% | -74.8% (active) | -100% (active) | -96.3% (active)
17 | COc1ccc(N=Nc2c(N)nn3c(N)c(C#N)c(-c4ccc(F)cc4)nc23)cc1 | 86.1% | 84.6% | 82.4% | 59.5% | 48.7% | 67% | 34.7% | 61.5% | 75.1% | 90.5%
18 | O=C(NN1C(=O)/C(=C/C=C/c2ccc([N+](=O)[O-])o2)SC1=S)c1ccc(O)cc1 | -73% (active) | -67.7% (active) | -65.1% (active) | -100% (active) | -91.4% (active) | -67.2% (active) | -100% (active) | -99.3% (active) | -84.8% (active) | -100% (active)
19 | COC(=O)c1cc(C(=O)C(F)(F)F)n2c3ccccc3c3ccccc3c12 | 93.8% | 96.1% | 6.37% (active) | 67.8% | 70.1% | 66.8% | 95.8% | 69.3% | 77.2% | 111%
20 | O=C1Nc2ccccc2/C1=C/C(=O)c1cc2ccccc2oc1=O | 30.3% | 110% | 126% | 101% | 107% | 95.1% | 99.9% | 88.9% | 91% | 36.7%
21 | COc1cc2cc(C(=O)N3C[C@@H](CCl)c4c3cc(OC(=O)N(CCC(=O)N3CCN(C)CC3)C3CCCCC3)c3ccccc43)[nH]c2c(OC)c1OC | -34.5% (active) | -34.5% (active) | -75.7% (active) | -5.79% (active) | -63.4% (active) | -17.8% (active) | -99.2% (active) | -94.5% (active) | -96.6% (active) | -97.5% (active)
22 | Nc1cc(-c2c[nH]c3ccc(F)cc23)nc2cc(-c3c[nH]c4ccccc34)nn12 | -61.2% (active) | -42.8% (active) | 66.2% | -19.1% (active) | -19.1% (active) | 10.3% | -4.35% (active) | -8.04% (active) | -83.9% (active) | -33.9% (active)
23 | CCc1ccccc1NC(=O)N/C(N)=N/c1nc2ccccc2s1 | 0.728% (active) | -25% (active) | 3.91% (active) | 9.49% (active) | -18.9% (active) | 21.8% | -59.1% (active) | 13.8% | -53.7% (active) | 38%
24 | O=C(N/N=C/c1c[nH]c2ccccc12)Nc1ccccc1Cl | 7.73% (active) | -24.2% (active) | 5.18% (active) | 32.8% | 13.7% | 26.5% | -38.6% (active) | 11.4% | -45.1% (active) | 39.7%
25 | COc1cc(C2CC(c3ccc(Cl)cc3)=Nc3c(N)nc(N)nc3N2)ccc1Oc1nc(Nc2ccc(F)cc2)nc(N(C)C)n1 (stereo not given) | 25.1% | 14.3% | 33.7% | 47.7% | 45% | 21.9% | 17.9% | 84.4% | 16% | 75.6%
26 | COc1ccccc1Nc1nnc(-c2c[nH]c3ccccc23)o1 | 11.5% | 7.44% (active) | 44% | 43.4% | 4.61% (active) | 16.4% | -32.7% (active) | 22.9% | 7.77% (active) | 49.2%

From PubChem BioAssay (NCI)
